Results taken from PubChem BioAssay AID1578 (Sanford-Burnham Center for Chemical Genomics, 2009).
The whole screen tested about 290,000 compounds, of which about 3,000 (1%) were called active. What follows is part of a selection rich in actives, with near analogues and random picks from the rest. Unmarked numbers belong to inactive results. No stated cut-off is given here; in the data, active means inhibition mostly above about 36% (no sharp cut-off); inactive means mostly below about 34%.

Experiment: inhibition of NOD1-driven NF-kB reporter – cell-based, luminescence, uHTS, primary screen (AID 1578);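 further: HEK-293T reporter cells stimulated with the NOD1 agonist gamma-tri-DAP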
Details: NOD1-driven NF-kB luciferase reporter cells, at 4 µM, stronger effect = higher value

In order of rising inhibition:
1. CC(=O)NC1CC2CCC(C1)N2Cc1ccc(C)cc1 (stereo not given)  -106%
2. CC1=CC(=C2C(=O)c3ccccc3C2=O)C=C(C)O1  -62.6%
3. CN1C=CC(=C2C(=O)c3ccccc3C2=O)C=C1  -58.3%
4. Cc1ccc(NC(=O)c2cncc(Br)c2)nc1  -55.8%
5. O=C(O)c1ccc(-c2ccc(Cl)cc2Cl)o1  -54%
6. COC(=O)c1ccc(CN2C(=O)NC3(CCC(C)CC3)C2=O)cc1 (stereo not given)  -51.8%
7. O=C(N/N=C/c1cccc(F)c1)c1ccc(Cl)cc1  -50.5%
8. O=C(Nc1nccs1)c1ccc(N2CCOCC2)c([N+](=O)[O-])c1  -45.2%
9. Cc1ccccc1NC(=O)c1ccc(-c2ccc(Cl)cc2Cl)o1  -41.4%
10. CCN(CC)S(=O)(=O)c1ccc2c(c1)[nH]c(=S)n2CC  -41.3%
11. COc1ccc(C(=O)N(C)Cc2ccccc2)cc1Br  -39.1%
12. c1ccc(OCc2nc3ccccc3s2)cc1  -39.1%
13. Cc1cccc(N/C(=N/S(=O)(=O)c2ccccc2)c2ccccc2)n1  -38%
14. CCS(=O)(=O)n1nc(-c2ccccc2)nc1NCc1ccco1  -33.3%
15. O=C(Nc1nc(-c2ccc(-c3ccccc3)cc2)cs1)c1cc([N+](=O)[O-])ccc1N1CCOCC1  -31.8%
16. CCOc1ccccc1N(CC(=O)NCc1ccco1)C(=O)CCC(=O)Nc1nccs1  -30.2%
17. Cn1cnc([N+](=O)[O-])c1S(=O)(=O)c1ccc(Cl)cc1  -30.1%
18. Cc1ccc(C(=O)COC(=O)CN2C(=O)C3C4CC(C(Br)C4Br)C3C2=O)cc1 (stereo not given)  -29.5%
19. Cc1ccc(S(=O)(=O)N2CCC(C(=O)NCCCN3CCCC3=O)CC2)cc1C  -29.3%
20. COc1cccc(CN2CCCC(C(=O)c3ccc4c(c3)OCO4)C2)c1O (stereo not given)  -27.5%
21. CC(=O)NNC(=O)c1ccncc1  -26.4%
22. CC(=O)Nc1ccc(S(=O)(=O)Nc2ccc3c(c2)OCCO3)cc1  -25%
23. Cc1c(C)c2ccc(OCC(=O)NC(Cc3ccc(Cl)cc3)C(=O)O)cc2oc1=O (stereo not given)  -25%
24. CCCCNC(=O)NCc1cnn(C)c1C  -24.6%
25. Cc1ccc(CN2C(=O)CSC2c2ccc(F)cc2)cc1 (stereo not given)  -22.3%
26. CC(C)NC(=O)CN(Cc1ccc2c(c1)OCO2)C(=O)CCC(=O)Nc1ccccn1  -22.2%
27. CCOCCCNC(=S)N1CCN(CC)CC1  -22.2%
28. Cc1ccc(-c2nc(NCc3ccco3)n(S(C)(=O)=O)n2)cc1  -21.9%
29. COC(=O)c1ccc(CC(=O)c2nc3ccccc3s2)cc1  -21.3%
30. Cc1ccc(N(C(C)C(=O)Nc2cccc(N(C)S(C)(=O)=O)c2)S(C)(=O)=O)cc1 (stereo not given)  -21.2%
31. Cc1cc([N+](=O)[O-])nn1CCCC(=O)Nc1ccc(Cl)cc1Cl  -21%
32. COc1ccc(CNCc2cc(OC)ccc2OC)cc1  -19.6%
33. COc1ccc(OCCOc2ccccc2[N+](=O)[O-])cc1  -19.1%
34. COC(=O)c1cccc(NC(=O)Cn2nnc3ccccc32)c1  -17.8%
35. CC[n+]1c(-c2ccccc2)csc1Nc1c(C)n(C)n(-c2ccccc2)c1=O  -17.7%
36. COCCNC(=S)N/N=C/c1ccccc1C(=O)O  -17.1%
37. CCCCN1C(C)=CC(=C2C(=O)c3ccccc3C2=O)C=C1C  -16.5%
38. CCOC(=O)Cc1[nH]nc2c1C(c1ccsc1)C(C#N)=C(N)O2 (stereo not given)  -16.3%
39. CCNS(=O)(=O)c1ccc2c(c1)NCC2  -16.1%
40. CC1=NN(c2ccccc2)C(=O)C1=C(C)C  -15.5%
41. COc1cc(C(=O)NC(=S)N(C)Cc2ccccc2)cc(OC)c1OC  -14.8%
42. CC(C)n1c(=O)n(CC(=O)NCC2CCCO2)c(=O)c2c3c(sc21)COC(C)(C)C3 (stereo not given)  -14%
43. O=C(NCc1cccnc1)C1CCCN(S(=O)(=O)c2ccccc2)C1 (stereo not given)  -13.3%
44. Cn1c(=O)n(C)c2cc(/C=N/NC(=O)c3ccc(Cl)cc3)ccc21  -11.1%
45. COc1ccccc1S(=O)(=O)c1ccccc1[N+](=O)[O-]  -10.5%
46. CCC(=O)c1c[nH]c(C(=O)N2CCOCC2)c1  -10.3%
47. COc1ccc(N2CCN(C(=O)c3cc(=O)c4cc(C)c(C)cc4o3)CC2)cc1  -10.3%
48. CSC1=C(C#N)C(c2ccccc2Cl)C(C(=O)c2cccs2)C(O)(C(F)(F)F)N1 (stereo not given)  -8.1%
49. S=C(NCc1ccco1)N1CCN(Cc2ccco2)CC1  -6.3%
50. Cc1csc(NC(=O)CSc2nnc3ncccn23)n1  -6.2%
51. Cc1ccc(NC(=O)CN(C)CC(=O)Nc2c(C)cccc2C)c(Br)c1  -5.8%
52. O=C(Cc1ccc([N+](=O)[O-])cc1)N1CCN=C1SCc1ccccc1  -5%
53. O=C(c1ccccc1)c1cncc(Br)c1  -4.9%
54. Cc1cc(S(=O)(=O)Nc2ccc(C(=O)NCC(C)(C)N3CCOCC3)cc2)ccc1F  -4.6%
55. CCOc1ccc(CCNC(=O)COC(=O)C2CCN(S(=O)(=O)c3ccc(C)c(C)c3)CC2)cc1OCC  -4.1%
56. CCc1ccc(C(=O)c2cncc(Br)c2)cc1  -3.9%
57. O=[N+]([O-])c1ccccc1S(=O)(=O)c1ccccc1  -2.8%
58. COc1ccc(C2CC(c3ccc4ccccc4c3OC(C)=O)=NN2C(C)=O)cc1 (stereo not given)  -2.5%
59. Nc1cccnc1S(=O)(=O)c1ccccc1  -2.3%
60. CCOC(=O)C(c1ccccc1)C(Nc1ccc(F)cc1)c1ccccn1 (stereo not given)  -2%
61. CC1=CC(=C2C(=O)c3ccccc3C2=O)C=C(C)N1C  -1.3%
62. COc1nc(OC)nc(Oc2ccc(Cl)cc2[N+](=O)[O-])n1  0.6%
63. Cc1c(C)n(-c2ccccc2)c2ncnc(NCCN(C)C)c12  1.2%
64. C=CC(=O)NC(C)(C)Cc1ccccc1  1.5%
65. CCCCCCCN1C=CC(=O)CC1  2%
66. OCCN(CCO)CC(O)CN1c2ccccc2Sc2ccccc21 (stereo not given)  2.7%
67. CCCCCCN1Cc2ccccc2C1  5.4%
68. Cc1ccc(NC(=O)c2cncc(Br)c2)c([N+](=O)[O-])c1  5.4%
69. CCOc1ccc(CCNC(=O)C2CCC(=O)N2C2CCCCC2)cc1OCC (stereo not given)  6%
70. CCCCc1nc2ccc(S(=O)(=O)O)cc2[nH]1  7.8%
71. CCC(C)NC(=O)Cn1cc2c(n1)CCC(C)C2 (stereo not given)  7.9%
72. C=CC[n+]1c(-c2ccc(C)cc2)csc1Nc1c(C)n(C)n(-c2ccccc2)c1=O  8.4%
73. O=S(=O)(c1ccccc1)N1CCCc2ccccc21  8.6%
74. Cn1nnc(NC(=O)c2ccc([N+](=O)[O-])cc2Cl)n1  11.3%
75. O=C(C[n+]1cc(-c2ccc(F)cc2)n2c1CCC2)Nc1nc(-c2ccc(F)cc2)cs1  11.7%
76. Cc1cc(C)c(OCCCCn2cnc3ccccc3c2=O)c(C)c1  12.5%
77. CC(C(=O)NCc1ccccc1)N1C(=O)C2CC=C(Cl)CC2C1=O (stereo not given)  13.9%
78. CCCCN1C=CC(=C2N=c3cccc([N+](=O)[O-])c3=N2)C=C1  35.9%
79. CCN1C(=O)S/C(=C/c2ccc(Sc3nc4ccccc4[nH]3)o2)C1=O  38.6%
80. CC(C)(Cc1ccc(O)cc1)NC(=O)c1ccccc1  43.7%
81. CC(C)N1C(=O)S/C(=C/c2ccc(Sc3nc4ccccc4[nH]3)o2)C1=O  50.1%
82. C=CCSC1=C(C#N)C(c2ccccc2Cl)C(C(=O)c2cccs2)C(O)(C(F)(F)F)N1 (stereo not given)  63.3%
83. CCCN1C=CC(=C2C(=O)c3ccccc3C2=O)C=C1  97.9%

In the case of COc1ccc(C(=O)NC(=S)N(C)Cc2ccccc2)cc1Br, the inhibition is reported as 45% (active).
With COc1ccc([N+](=O)[O-])c(S(=O)(=O)c2ccc(Cl)cc2)n1 the inhibition was 79.2% (active).
In the case of COc1ccc([N+](=O)[O-])c(S(=O)(=O)c2ccccc2)n1, the inhibition is reported as 61.7% (active).
For CCSC1=C(C#N)C(c2ccccc2Cl)C(C(=O)c2cccs2)C(O)(C(F)(F)F)N1 (stereo not given), the inhibition was 64.5% (active).
For CC(C)(C)c1ccc(C(=O)N/N=C/c2cccc(Cl)c2)cc1, the inhibition was 72.3% (active).
For CCCCCN1C=CC(=C2C(=O)c3ccccc3C2=O)C=C1, the inhibition was 93.3% (active).
With CCCCN1C=CC(=C2C(=O)c3ccccc3C2=O)C=C1 the inhibition was 95.3% (active).
In the case of CCN1C=CC(=C2C(=O)c3ccccc3C2=O)C=C1, the inhibition is reported as 90.4% (active).
With CCCCCCN1C=CC(=C2C(=O)c3ccccc3C2=O)C=C1 the inhibition was 80.8% (active).
In the case of Cc1ccc(C(=O)c2cncc(Br)c2)cc1, the inhibition is reported as 48.9% (active).
In the case of Cc1ccc(NC(=O)c2cncc(Br)c2)c(O)c1, the inhibition is reported as 66% (active).
In the case of CS(=O)(=O)n1nc(-c2ccccc2)nc1NCc1ccco1, the inhibition is reported as 57.3% (active).
For O=C(Nc1nc(-c2ccccc2)cs1)c1ccc(N2CCOCC2)c([N+](=O)[O-])c1, the inhibition was 104% (active).
For CC(C)(Cc1ccc(O)cc1)NC(=O)SCc1ccccc1, the inhibition was 72.6% (active).
In the case of CCOCCCNC(=S)N1CCN(Cc2ccco2)CC1, the inhibition is reported as 57.4% (active).
For Cc1cccc(C)c1NC(=O)c1ccc(-c2ccc(Cl)cc2Cl)o1, the inhibition was 73.6% (active).
In the case of C=CCN1C(=O)S/C(=C/c2ccc(Sc3nc4ccccc4[nH]3)o2)C1=O, the inhibition is reported as 71.4% (active).
